According to PubChem BioAssay AID1159580 (chemical genetic matrix, 2015):
Where “and” joins values, the source holds several entries; their conditions need not be identical. Equal values may be shown once. The whole screen tested about 5,500 compounds, of which about 2,000 (36%) were called active. About 18% were inconclusive and are not listed. Rule as the data show it: active = normalized growth mostly below about 0.91 (no sharp cut-off); inconclusive = no clear call, values can overlap the other calls; inactive = mostly above about 0.92. This is one part of the list.

Assay: chemical genetic growth profiling, strain panel (AID 1159580);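 also: tested at 20 µM; growth read once vehicle control cultures reached saturation at 30 °C; 1 = growth at the plate median or of vehicle wells; lower values mean less growth of the strain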
Settings: S. cerevisiae deletion strains, growth OD

Measured: normalized growth

CC(C)c1ccc2c(c1O)CC[C@H]1C3=C(CC[C@]21C)C(=O)OC3
0.661 (active) and 0.918 (inactive): locus YHR030C, strain SLT2, stronger effect = lower value
active: locus YAL013W, strain DEP1, stronger effect = lower value 0.847 | locus YDL074C, strain BRE1, stronger effect = lower value 0.617 | locus YDL134C, strain PPH21, stronger effect = lower value 0.8 | locus YDL192W, strain arf1, stronger effect = lower value 0.898 | locus YDR137W, strain rgp1, stronger effect = lower value 0.825 | locus YDR162C, strain NBP2, stronger effect = lower value 0.81 | locus YDR318W, strain mcm21, stronger effect = lower value 0.886 | locus YDR392W, strain spt3, stronger effect = lower value 0.542 | locus YDR502C, strain sam2, stronger effect = lower value 0.913 | locus YEL061C, strain CIN8, stronger effect = lower value 0.772 | locus YER155C, strain BEM2 (second series), stronger effect = lower value 0.807 | locus YER155C, strain BEM2, stronger effect = lower value 0.846 | locus YER167W, strain BCK2, stronger effect = lower value 0.781 | locus YGL086W, strain mad1, stronger effect = lower value 0.867 | locus YGL248W, strain PDE1, stronger effect = lower value 0.754 | locus YGR078C, strain PAC10, stronger effect = lower value 0.718 | locus YHR129C, strain ARP1, stronger effect = lower value 0.798 | locus YHR142W, strain chs7, stronger effect = lower value 0.867 | locus YIL066C, strain RNR3, stronger effect = lower value 0.601 | locus YJL129C, strain trk1, stronger effect = lower value 0.856 | locus YJL187C, strain SWE1 (second series), stronger effect = lower value 0.86 | locus YJR075W, strain HOC1, stronger effect = lower value 0.866 | locus YKL085W, strain MDH1 (second series), stronger effect = lower value 0.918 | locus YKL085W, strain MDH1, stronger effect = lower value 0.918 | locus YKR001C, strain vps1, stronger effect = lower value 0.834 | locus YLR039C, strain RIC1, stronger effect = lower value 0.628 | locus YLR262C, strain YPT6 (second series), stronger effect = lower value 0.816 | locus YLR320W, strain mms22, stronger effect = lower value 0.863 | locus YLR330W, strain CHS5, stronger effect = lower value 0.638 | locus YLR342W, strain FKS1 (second series), stronger effect = lower value 0.65 | locus YLR418C, strain cdc73, stronger effect = lower value 0.7 | locus YMR307W, strain GAS1, stronger effect = lower value 0.474 | locus YNL071W, strain lat1, stronger effect = lower value 0.853 | locus YNL233W, strain BNI4, stronger effect = lower value 0.723 | locus YNL307C, strain MCK1, stronger effect = lower value 0.536 | locus YOR184W, strain ser1, stronger effect = lower value 0.671 | locus YPL055C, strain LGE1, stronger effect = lower value 0.598 | locus YPL241C, strain CIN2, stronger effect = lower value 0.911 | locus YPR163C, strain tif3, stronger effect = lower value 0.794
0.646 (active) and 0.956 (inactive): locus YJL095W, strain BCK1, stronger effect = lower value
inactive: locus YAL021C, strain ccr4, stronger effect = lower value 0.999 | locus YAL026C, strain drs2, stronger effect = lower value 0.946 | locus YAL030W, strain snc1, stronger effect = lower value 0.969 | locus YBL061C, strain skt5, stronger effect = lower value 0.962 | locus YBR009C, strain hhf1, stronger effect = lower value 0.96 | locus YBR021W, strain FUR4, stronger effect = lower value 0.903 | locus YBR023C, strain chs3, stronger effect = lower value 0.957 | locus YBR171W, strain sec66, stronger effect = lower value 0.935 | locus YBR229C, strain ROT2, stronger effect = lower value 0.97 | locus YBR231C, strain swc5, stronger effect = lower value 0.957 | locus YBR279W, strain paf1, stronger effect = lower value 0.979 | locus YCL011C, strain gbp2, stronger effect = lower value 0.933 | locus YCL016C, strain dcc1, stronger effect = lower value 0.973 | locus YCL029C, strain bik1, stronger effect = lower value 0.912 | locus YCL061C, strain MRC1, stronger effect = lower value 0.925 | locus YCL069W, strain vba3, stronger effect = lower value 0.95 | locus YCR088W, strain abp1, stronger effect = lower value 0.933 | locus YDL005C, strain med2, stronger effect = lower value 0.961 | locus YDL035C, strain GPR1, stronger effect = lower value 0.943 | locus YDL040C, strain nat1, stronger effect = lower value 0.965 | locus YDL101C, strain DUN1, stronger effect = lower value 0.943 | locus YDL185W, strain tfp1, stronger effect = lower value 0.988 | locus YDR001C, strain nth1, stronger effect = lower value 0.935 | locus YDR069C, strain doa4, stronger effect = lower value 0.996 | locus YDR101C, strain arx1, stronger effect = lower value 0.968 | locus YDR150W, strain NUM1, stronger effect = lower value 0.959 | locus YDR159W, strain sac3, stronger effect = lower value 1 | locus YDR195W, strain ref2 1.01 | locus YDR297W, strain sur2, stronger effect = lower value 0.966 | locus YDR334W, strain swr1, stronger effect = lower value 0.956 | locus YDR335W, strain msn5, stronger effect = lower value 0.973 | locus YDR388W, stronger effect = lower value 0.99 | locus YEL003W, strain gim4, stronger effect = lower value 0.936 | locus YEL037C, strain rad23, stronger effect = lower value 0.941 | locus YEL061C, strain CIN8 (second series), stronger effect = lower value 0.939 | locus YER015W, strain faa2, stronger effect = lower value 0.961 | locus YER016W, strain bim1, stronger effect = lower value 0.976 | locus YER110C, stronger effect = lower value 0.943 | locus YER111C, strain swi4, stronger effect = lower value 0.946 | locus YFR010W, strain ubp6, stronger effect = lower value 0.952 | locus YGL078C, strain dbp3, stronger effect = lower value 0.962 | locus YGL167C, strain pmr1, stronger effect = lower value 0.967 | locus YGL173C, strain kem1, stronger effect = lower value 0.971 | locus YGL227W, strain vid30, stronger effect = lower value 0.945 | locus YGL240W, strain doc1, stronger effect = lower value 0.953 | locus YGL253W, strain hxk2, stronger effect = lower value 0.987 | locus YGR135W, strain pre9, stronger effect = lower value 0.953 | locus YGR252W, strain gcn5, stronger effect = lower value 0.916 | locus YHR013C, strain ard1, stronger effect = lower value 1.02 | locus YHR027C, strain rpn1, stronger effect = lower value 0.994 | locus YHR079C, strain IRE1 (second series), stronger effect = lower value 0.959 | locus YHR079C, strain IRE1, stronger effect = lower value 0.927 | locus YHR094C, strain hxt1, stronger effect = lower value 0.971 | locus YHR200W, strain rpn10, stronger effect = lower value 0.957 | locus YIL073C, strain SPO22, stronger effect = lower value 0.844 | locus YIL125W, strain kgd1, stronger effect = lower value 0.954 | locus YIR030C, strain dcg1, stronger effect = lower value 0.965 | locus YJL092W, strain hpr5, stronger effect = lower value 0.941 | locus YJL095W, strain BCK1 (second series), stronger effect = lower value 0.97 | locus YJL115W, strain asf1, stronger effect = lower value 0.956 | locus YJL134W, strain LCB3, stronger effect = lower value 0.975 | locus YJL154C, strain vps35, stronger effect = lower value 0.95 | locus YJL164C, strain tpk1, stronger effect = lower value 0.953 | locus YJL166W, strain qcr8, stronger effect = lower value 0.987 | locus YJL168C, strain set2, stronger effect = lower value 0.989 | locus YJL187C, strain SWE1, stronger effect = lower value 0.985 | locus YJR043C, strain POL32, stronger effect = lower value 0.865 | locus YJR066W, strain TOR1, stronger effect = lower value 0.898 | locus YKL009W, strain mrt4, stronger effect = lower value 0.935 | locus YKL068W, stronger effect = lower value 0.946 | locus YKL160W, strain elf1, stronger effect = lower value 0.956 | locus YKR026C, strain gcn3, stronger effect = lower value 0.931 | locus YKR091W, strain srl3, stronger effect = lower value 0.967 | locus YLL001W, strain dnm1, stronger effect = lower value 0.967 | locus YLL026W, stronger effect = lower value 0.962 | locus YLL041C, strain sdh2, stronger effect = lower value 0.97 | locus YLR027C, strain aat2, stronger effect = lower value 0.964 | locus YLR058C, strain SHM2, stronger effect = lower value 0.911 | locus YLR102C, strain apc9, stronger effect = lower value 0.954 | locus YLR113W, strain HOG1, stronger effect = lower value 0.909 | locus YLR221C, strain rsa3, stronger effect = lower value 0.96 | locus YLR258W, strain gsy2, stronger effect = lower value 0.951 | locus YLR262C, strain YPT6, stronger effect = lower value 0.667 | locus YLR268W, strain sec22, stronger effect = lower value 0.923 | locus YLR342W, strain FKS1, stronger effect = lower value 0.987 | locus YLR357W, strain rsc2, stronger effect = lower value 0.991 | locus YLR370C, strain arc18, stronger effect = lower value 0.965 | locus YLR384C, strain iki3, stronger effect = lower value 0.967 | locus YML016C, strain PPZ1, stronger effect = lower value 0.969 | locus YML032C, strain rad52, stronger effect = lower value 0.912 | locus YML120C, strain ndi1, stronger effect = lower value 0.968 | locus YML124C, strain tub3, stronger effect = lower value 0.988 | locus YMR058W, strain fet3, stronger effect = lower value 0.961 | locus YMR078C, strain ctf18, stronger effect = lower value 0.923 | locus YMR125W, strain sto1, stronger effect = lower value 0.949 | locus YMR129W, stronger effect = lower value 0.96 | locus YMR205C, strain PFK2, stronger effect = lower value 0.88 | locus YMR223W, strain ubp8, stronger effect = lower value 0.91 | locus YMR231W, strain pep5, stronger effect = lower value 0.975 | locus YMR263W, strain SAP30, stronger effect = lower value 0.896 | locus YNL067W, strain RPL9B, stronger effect = lower value 0.932 | locus YNL183C, strain NPR1, stronger effect = lower value 0.924 | locus YNL209W, strain ssb2, stronger effect = lower value 0.972 | locus YNL248C, strain rpa49, stronger effect = lower value 0.957 | locus YNL250W, strain rad50, stronger effect = lower value 0.971 | locus YNL271C, strain bni1, stronger effect = lower value 0.992 | locus YNL298W, strain CLA4, stronger effect = lower value 0.957 | locus YNL322C, strain KRE1 (second series), stronger effect = lower value 0.973 | locus YNR049C, strain mso1, stronger effect = lower value 0.976 | locus YNR052C, strain pop2, stronger effect = lower value 0.953 | locus YOL012C, strain htz1 0.499 | locus YOL147C, strain pex11, stronger effect = lower value 0.933 | locus YOR001W, strain rrp6, stronger effect = lower value 0.985 | locus YOR061W, strain CKA2, stronger effect = lower value 0.964 | locus YOR069W, strain VPS5, stronger effect = lower value 0.944 | locus YOR070C, strain gyp1, stronger effect = lower value 0.956 | locus YOR080W, strain dia2, stronger effect = lower value 0.986 | locus YOR083W, strain WHI5, stronger effect = lower value 0.966 | locus YOR106W, strain vam3, stronger effect = lower value 0.999 | locus YOR136W, strain idh2, stronger effect = lower value 0.929 | locus YOR144C, strain elg1, stronger effect = lower value 0.958 | locus YOR231W, strain MKK1, stronger effect = lower value 0.942 | locus YOR265W, strain rbl2, stronger effect = lower value 0.963 | locus YOR270C, strain vph1, stronger effect = lower value 0.794 | locus YOR290C, strain snf2, stronger effect = lower value 0.909 | locus YOR316C, strain cot1, stronger effect = lower value 0.968 | locus YPL051W, strain arl3, stronger effect = lower value 0.932 | locus YPL078C, strain atp4, stronger effect = lower value 0.934 | locus YPL106C, strain sse1, stronger effect = lower value 0.965 | locus YPL240C, strain hsp82, stronger effect = lower value 0.971 | locus YPL256C, strain CLN2, stronger effect = lower value 0.876 | locus YPR119W, strain clb2, stronger effect = lower value 0.951 | locus YPR141C, strain kar3, stronger effect = lower value 0.965 | locus YPR167C, strain met16, stronger effect = lower value 0.947 | strain wtn01, stronger effect = lower value 0.965
